S2 tox: viability counter-screen for ATXN expression inhibitors; S2 cells (HEK-293 line with an ATXN2-luciferase reporter) viability, CellTiter-Fluor protease fluorescence, 24 h; Potency, µM (titrated, usually from 56.7 µM), actives largely listed as cytotoxic; 400,000 tested, 0.49% active; AID 651635; also: nearly all actives have a fitted effect of over 40% in size
ATXN2 expr inh: reduces ATXN2 reporter expression in HEK-293 cells | Potency, µM (titrated, usually from 57 µM), hits mostly inhibitors | 360,000 tested, 0.72% active | HEK-293 ATXN2-luciferase reporter, luminescence, 24 h; also: nearly all actives have a fitted effect of over 55% in size
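ATXN2-luciferase reporter cells (luciferase flanked by upstream and downstream ATXN2 gene portions) were treated 24 h at 37 °C with compounds at up to 57 uM. SteadyGlo luminescence gave expression; GF-AFC fluorescence gave viability.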
DRD3 agonist: activates the human D3 dopamine receptor; 410,000 tested, 0.58% active; max activation, %; D3R DiscoveRx beta-arrestin cells, luminescence, 90 min; P35462; in the data active = max activation above about 30%
Target sequence (P35462 whole entry, looked up): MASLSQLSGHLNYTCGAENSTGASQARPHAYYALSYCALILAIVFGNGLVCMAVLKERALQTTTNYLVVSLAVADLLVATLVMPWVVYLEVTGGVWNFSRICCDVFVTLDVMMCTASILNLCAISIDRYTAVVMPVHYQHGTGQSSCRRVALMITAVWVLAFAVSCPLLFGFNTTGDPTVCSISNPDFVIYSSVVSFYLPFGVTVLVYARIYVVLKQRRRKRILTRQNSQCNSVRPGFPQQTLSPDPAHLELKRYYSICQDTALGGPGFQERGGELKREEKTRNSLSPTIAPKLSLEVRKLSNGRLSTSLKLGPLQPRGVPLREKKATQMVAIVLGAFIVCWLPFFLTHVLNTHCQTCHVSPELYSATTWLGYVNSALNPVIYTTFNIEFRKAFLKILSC
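Cells at 1500/well, incubated overnight, then treated with pinned compounds (dopamine as control) for 90 min at 37 degrees C. DiscoveRx reagent added for 30 - 60 minutes at room temperature; luminescence read.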
HepG2 viability: counter-screen for TGF-b inhibitors: cytotoxicity in HepG2 cells | HepG2 CAGA-GFP viability, ATP luminescence, 18 h | Potency, µM (titrated, usually from 46.1 µM), hits mostly cytotoxic | 410,000 tested, 0.76% active | AID 588856
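HepG2 CAGA-GFP cells (1000/well, DMEM with 1% FBS) received compound, then TGF-beta at 500 pg/mL final, and were incubated 18 hours at 37 degrees C. Viability was read by CellTiter-Glo luminescence. Media-only wells were set as complete cell-killing and DMSO as no toxicity.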
TGFb SMAD3 inh: inhibitors of TGF-b signaling; HepG2 CAGA-GFP TGF-b/SMAD3 reporter, GFP fluorescence, 18 h; TGF-beta stimulated, 500 pg/mL final; Potency, µM (titrated, usually from 46.1 µM), actives largely listed as inhibitors; 410,000 tested, 1.2% active; also: nearly all actives have a fitted effect of over 65% in size
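HEPG2 CAGA-GFP reporter cells (1000/well, DMEM with 1% FBS) received compounds, then recombinant TGF-beta at 500 pg/mL final for 18 hours at 37 degrees C. Per-cell GFP summed per well was normalised to unstimulated and stimulated DMSO controls before curve fitting.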
D3 antag: antagonists of human D3 dopamine receptor | D3R cells, DiscoveRx beta-arrestin luminescence, antagonist mode; hits give low values | max response, negative = inhibition, % | 360,000 tested, 2.5% active | AID 652054; in the data active = max response below about -50%; inconclusive = no clear call, values can overlap the other calls
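Cells plated overnight at 1500 cells/well, then exposed to library compounds with dopamine controls for 90 minutes at 37 degrees C. DiscoveRx reagent added for 30–60 minutes at room temperature; luminescence read, quantitative HTS format.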
Numbers stand for hits; [ ] = another dose, or the depositor's remark. Hits are enriched below; roughly 4.8% of the tested compounds scored in any of these assays. Unless noted, calls follow the shape of the dose curve; as a rule, active = well fitted curve in the direction sought with a large enough effect; inconclusive = small, poorly fitted or top-dose-only effect, or another doubt; inactive = no such curve, though single readings can be large; an effect the other way counts as inactive or inconclusive.

CCOc1cc(/C=N/N=C(\N)c2nonc2N)cc(Br)c1OCc1cccc2ccccc12 was read as S2 tox inconclusive, ATXN2 expr inh inconclusive, DRD3 agonist inactive, HepG2 viability 11µM, TGFb SMAD3 inh inconclusive and D3 antag inactive.
COc1ccc2c(c1)C=C(CN1CCC(CO)(CCc3ccccc3)CC1)CO2 was read as S2 tox inactive, ATXN2 expr inh inactive, DRD3 agonist inactive, HepG2 viability inactive, TGFb SMAD3 inh inactive and D3 antag -86.5.
CC(=O)C(Sc1nc(-c2ccccc2Cl)nc2c1c(=O)n(C)c(=O)n2C)C(=O)N(C)C (configuration not stated) was read as S2 tox inconclusive, ATXN2 expr inh inactive, DRD3 agonist inactive, HepG2 viability inactive and TGFb SMAD3 inh inconclusive.
Screening COc1cccc(N2CCN(CC(=O)C34CC5CC(CC(C5)C3)C4)CC2)c1 returned S2 tox inactive, ATXN2 expr inh inactive, DRD3 agonist inactive, HepG2 viability inactive, TGFb SMAD3 inh inactive and D3 antag inactive.
Screening N#Cc1ccc(Nc2nc(-c3ccc(O)cc3O)cs2)cc1C(F)(F)F returned S2 tox 22µM, ATXN2 expr inh 25µM, DRD3 agonist inactive, HepG2 viability inactive, TGFb SMAD3 inh inconclusive and D3 antag inactive.
O=C(CC1SC(=O)N(c2ccccc2)C1=O)Nc1cccc2ccccc12 (configuration not stated) was read as S2 tox inconclusive, ATXN2 expr inh inactive, DRD3 agonist inactive, HepG2 viability inactive, TGFb SMAD3 inh inactive and D3 antag inactive.
Screening CC(=O)c1ccc(NC(=O)CSC2=Nc3ccccc3N=C(c3ccc(F)cc3)C2)cc1 returned S2 tox inactive, ATXN2 expr inh inactive, DRD3 agonist inactive, HepG2 viability inactive and TGFb SMAD3 inh inconclusive.
O=C(CN1CCC(n2nnc3cc(F)ccc32)CC1)NNC(=O)c1ccccc1 was read as S2 tox inactive, ATXN2 expr inh inactive, DRD3 agonist inactive, HepG2 viability inactive, TGFb SMAD3 inh inactive and D3 antag inconclusive.
For Cc1ccc(NC2=C/C(=N\S(=O)(=O)c3cccs3)c3ccccc3C2=O)c(C)c1 the results were S2 tox 8.9µM, ATXN2 expr inh inconclusive, DRD3 agonist inactive, HepG2 viability 4.5µM, TGFb SMAD3 inh 2.5µM and D3 antag -91.
`O=C(Nc1ccc(S(=O)(=O)N2CCOCC2)cc1)c1ccc(CN2CCc3ccccc3C2)cc1` gave S2 tox inactive, ATXN2 expr inh inconclusive, DRD3 agonist inactive, HepG2 viability inactive, TGFb SMAD3 inh inactive and D3 antag -54.
`COc1ccc(Cn2c(=O)c3cccnc3n(CC(=O)Nc3c(C)cc(C)cc3C)c2=O)cc1` gave S2 tox inactive, ATXN2 expr inh inactive, DRD3 agonist inactive, HepG2 viability inactive and TGFb SMAD3 inh inactive.
For O=C(NCCCN1CCOCC1)c1cccc(S(=O)(=O)N2CCc3ccccc3C2)c1 the results were S2 tox inactive, ATXN2 expr inh inactive, DRD3 agonist inactive, HepG2 viability inactive, TGFb SMAD3 inh inactive and D3 antag -57.
`OC(CNCCc1ccc(Cl)cc1)COc1ccc2ccccc2c1` (configuration not stated) gave S2 tox inactive, ATXN2 expr inh inactive, DRD3 agonist inactive, HepG2 viability inactive, TGFb SMAD3 inh inconclusive and D3 antag inactive.
Screening Cc1nn(-c2ccccc2)c2c1cc1c(=O)[nH]c(=O)nc-1n2-c1cccc(Cl)c1 returned S2 tox inactive, ATXN2 expr inh inactive, DRD3 agonist inactive, HepG2 viability inactive and TGFb SMAD3 inh inactive.
For COc1ccc(C(=O)Nc2ccccc2C(=O)N/N=C/c2ccncc2)cc1OC the results were S2 tox inactive, ATXN2 expr inh inactive, DRD3 agonist inactive, HepG2 viability 13µM, TGFb SMAD3 inh inactive and D3 antag inactive.
O=C1/C(=C/c2ccc(O)c([N+](=O)[O-])c2)SC(=S)N1Cc1ccccc1 was read as S2 tox inconclusive, ATXN2 expr inh inactive, DRD3 agonist inactive, HepG2 viability inactive, TGFb SMAD3 inh inactive and D3 antag inactive.
`N#C/C(=C(/O)CCl)c1nc2ccccc2[nH]1` gave S2 tox inconclusive, ATXN2 expr inh inconclusive, DRD3 agonist inactive, HepG2 viability inactive, TGFb SMAD3 inh 10µM and D3 antag inactive.
`O=C(Cc1ccc(OCCCc2ccccc2)cc1)NO` gave HepG2 viability inactive and TGFb SMAD3 inh inactive.
`CCOC(=O)CCCNC(=O)c1cncc(Br)c1` gave S2 tox inactive, ATXN2 expr inh inactive, DRD3 agonist 31.2, HepG2 viability inactive, TGFb SMAD3 inh inactive and D3 antag inactive.
For O=C(COC(=O)c1cc([N+](=O)[O-])ccc1Cl)NC1CCCC1 the results were S2 tox inactive, ATXN2 expr inh inactive, DRD3 agonist inactive, HepG2 viability inactive, TGFb SMAD3 inh inactive and D3 antag inactive.
`Cc1c(C(=O)NCc2ccccc2C(F)(F)F)sc(=O)n1Cc1ccc2ccccc2c1` gave S2 tox inactive, ATXN2 expr inh inactive, DRD3 agonist inactive, HepG2 viability inactive, TGFb SMAD3 inh inactive and D3 antag inactive.
`C=CCc1ccc(OCC(O)CN2CCN(Cc3ccc(Cl)cc3)CC2)c(OC)c1` (configuration not stated) gave S2 tox inconclusive, ATXN2 expr inh inactive, DRD3 agonist inactive, HepG2 viability inactive, TGFb SMAD3 inh inconclusive and D3 antag -73.4.
Screening COc1cc(Cl)c(C)cc1NC(=O)c1cc(CN2CCOCC2)on1 returned S2 tox inactive, ATXN2 expr inh inactive, DRD3 agonist inactive, HepG2 viability inactive and TGFb SMAD3 inh inactive.
For CN1CCN(C(=O)C23CCC(C)(c4nc5ccccc5nc42)C3(C)C)CC1 (configuration not stated) the results were DRD3 agonist inactive, HepG2 viability inactive, TGFb SMAD3 inh inactive and D3 antag -51.
`COc1ccc(-c2nnc(OC)c3ccccc23)cc1` gave S2 tox inactive, DRD3 agonist inactive, HepG2 viability inactive, TGFb SMAD3 inh inactive and D3 antag inactive.
COc1cc(NC(=O)c2cnc(N)o2)cc(C(=O)Nc2cccc(C(F)(F)F)c2)c1 was read as S2 tox 20µM, ATXN2 expr inh inconclusive, DRD3 agonist inactive, HepG2 viability inactive, TGFb SMAD3 inh inconclusive and D3 antag inactive.
Cc1ccc(-c2nn(-c3ccccc3)cc2/C=N/n2c(-c3cccs3)n[nH]c2=S)cc1 was read as S2 tox inactive, ATXN2 expr inh inactive, DRD3 agonist inactive, HepG2 viability inactive, TGFb SMAD3 inh inconclusive and D3 antag inactive.
CCCS(=O)(=O)NCc1c(C)ncc2c1CCN(C(=O)/C=C/c1ccc(F)cc1F)C2 was read as S2 tox inactive.
For CCCCNS(=O)(=O)CCNCc1ccco1 the results were S2 tox inactive, ATXN2 expr inh inactive, DRD3 agonist 43, HepG2 viability inactive, TGFb SMAD3 inh inactive and D3 antag inactive.
